Reference: PubChem BioAssay (NCATS)
Records with an inconclusive call do not appear. Calls of active or inactive are those of the source. Calls follow the shape of the full dose curve.

Assay: Primary qHTS for Vero E6 cytotoxicity: counterscreen for inhibitors of SARS-S pseudo-typed particle cell entry (AID 1479150)
Details: cell viability; series mostly up to 57.1 µM; activity change, negative = cytotoxicity: at the top concentration
% is scaled to controls: 0 for no effect and ±100 for the full control effect.

Row | SMILES | activity change, negative = cytotoxicity | outcome
1 | COC(=O)Nc1nc2ccc(Sc3ccccc3)cc2[nH]1 | -9.1% (inactive) | 
2 | C#CCN(C)Cc1ccccc1 |  | inactive
3 | O=C1OC2(c3ccccc31)c1cc(I)c(O)c(I)c1Oc1c2cc(I)c(O)c1I | -9.65% (inactive) | 
4 | CC(C(=O)O)c1ccc2c(c1)Cc1cccnc1O2 (stereo not drawn) |  | inactive
5 | C=CC[N+]1([C@H]2C[C@H]3[C@@H]4CC[C@H]5C[C@H](OC(C)=O)[C@@H](N6CCCCC6)C[C@]5(C)[C@H]4CC[C@]3(C)[C@H]2OC(=O)CC)CCCCC1 | -3.17% (inactive) | 
6 | C[C@@H]1C[C@H]2[C@@H]3CCC4=CC(=O)C=C[C@]4(C)[C@@]3(Cl)[C@@H](O)C[C@]2(C)[C@@]1(OC(=O)c1ccco1)C(=O)CCl |  | inactive
7 | CC1(C)[C@H](C(=O)O)N2C(=O)C[C@H]2S1(=O)=O |  | inactive
8 | CC(=O)O[C@H]1C[C@@H]2CC[C@@H]3[C@H](CC[C@@]4(C)[C@H]3C[C@H]([N+]3(C)CCCCC3)[C@@H]4OC(C)=O)[C@@]2(C)C[C@@H]1N1CCCCC1 | -15.7% (inactive) | 
9 | C[C@]12CC[C@@H]3c4ccc(O)cc4CC[C@H]3[C@@H]1CC[C@@H]2OC(=O)CCC1CCCC1 |  | inactive
10 | CCC(=O)Oc1ccc2c(c1)CC[C@@H]1[C@@H]2CC[C@@]2(C)[C@H]1C[C@@H](OC(=O)CC)[C@@H]2OC(=O)CC | 1.17% (inactive) | 
11 | CC1(C)O[C@@H]2C[C@H]3[C@@H]4C[C@H](F)C5=CC(=O)CC[C@]5(C)[C@H]4[C@@H](O)C[C@]3(C)[C@]2(C(=O)CO)O1 | 2.98% (inactive) | 
12 | CCOC(=O)c1cccc(N)c1 |  | inactive
13 | COc1cc(NS(=O)(=O)c2ccc(N)cc2)nc(OC)n1 | -6.1% (inactive) | 
14 | CCCCC1(COC(=O)CCC(=O)O)C(=O)N(c2ccccc2)N(c2ccccc2)C1=O | 2.49% (inactive) | 
15 | C[C@H]1COc2c(C3(N)CC3)c(F)cc3c(=O)c(C(=O)O)cn1c23 | 3.39% (inactive) | 
16 | OC1C(O)C(O)C(O)C(O)C1O (stereo not drawn) |  | inactive
17 | O=C1C(CCS(=O)c2ccccc2)C(=O)N(c2ccccc2)N1c1ccccc1 (stereo not drawn) | 0.762% (inactive) | 
18 | CC(=O)N(CC(=O)N(C)C)c1ccccc1 | -4.19% (inactive) | 
19 | CNC1CCCN(c2c(F)cc3c(=O)c(C(=O)O)cn(C4CC4)c3c2OC)C1 (stereo not drawn) |  | inactive

Row | SMILES | activity change, negative = cytotoxicity | outcome
20 | CC(O)Cn1cnc2c1c(=O)n(C)c(=O)n2C (stereo not drawn) |  | inactive
21 | N[C@H](Cc1c[nH]c2ccccc12)C(=O)O |  | inactive
22 | O=C(O)CCC(=O)Nc1ccc(S(=O)(=O)Nc2nccs2)cc1 |  | inactive
23 | NCC1CCC(C(=O)Oc2ccc(CCC(=O)O)cc2)CC1 (stereo not drawn) |  | inactive
24 | C[C@@H]1C[C@H]2[C@@H]3CCC4=CC(=O)C=C[C@]4(C)[C@@]3(F)[C@@H](O)C[C@]2(C)[C@@]1(O)C(=O)COC(=O)c1ccncc1 |  | inactive
25 | CCN(CC)CCNC(C(=O)OCCC(C)C)c1ccccc1 (stereo not drawn) | -2.46% (inactive) | 
26 | Cc1cccc(N(C)C(=S)Oc2ccc3c(c2)CCC3)c1 | 0.585% (inactive) | 
27 | O=[N+]([O-])c1nccn1CO[C@@H](CO)[C@H](O)CO | -0.756% (inactive) | 
28 | CC[N+]1(CC)CCC(=C(c2ccccc2)c2ccccc2)C1C (stereo not drawn) |  | inactive
29 | CN(C)CCn1nnnc1SCC1=C(C(=O)O)N2C(=O)[C@@H](NC(=O)Cc3csc(N)n3)[C@H]2SC1 | -11.3% (inactive) | 
30 | O=C(O)c1cn(-c2ccc(F)cc2)c2cc(N3CCNCC3)c(F)cc2c1=O | 1.39% [at 26.4 µM] (inactive) | 
31 | Oc1cc(O)c2c(c1)O[C@H](c1ccc(O)c(O)c1)[C@H](O)C2 | 4.13% (inactive) | 
32 | CN(C)C(=O)Oc1cccc([N+](C)(C)C)c1 |  | inactive
33 | O=C(NN1CCCC1)NS(=O)(=O)c1ccc(Cl)cc1 |  | inactive
34 | C/C=C/c1ccc(O)c(OC)c1 | 3.73% (inactive) | 
35 | CCCCC(=O)O[C@]1(C(=O)CO)CC[C@H]2[C@@H]3CCC4=CC(=O)CC[C@]4(C)[C@H]3[C@@H](O)C[C@@]21C |  | inactive
36 | Cc1[nH]c(=O)c(C#N)cc1-c1ccc2nccn2c1 |  | inactive
37 | CCCCNc1cc(C(=O)O)cc(S(N)(=O)=O)c1Oc1ccccc1 |  | inactive
38 | Cc1cccc(N(C)C(=S)Oc2ccc3ccccc3c2)c1 | -11.9% (inactive) | 
